Results filed as inconclusive are left out. Active and inactive are the calls of the source. Calls follow the shape of the dose curve; as a rule, active = well fitted curve in the direction sought with a large enough effect; inconclusive = small, poorly fitted or top-dose-only effect, or another doubt; inactive = no such curve, though single readings can be large; an effect the other way counts as inactive or inconclusive.
Tests used:
CRL-7250 = normal cell line; test: Cytotoxic Profiling of Annotated Libraries Using Quantitative High-Throughput Screening (AID 1296008); conditions: Five cell lines viability, CellTiter-Glo ATP luminescence, 48-72 h; max response: stronger effect = lower value; also: nearly all actives have a fitted effect of over 60% in size; as to max response: % is scaled to controls: 0 for no effect and ±100 for the full control effect
Summary of the method: (§1)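 Compounds were pin-transferred onto cells and incubated 48 or 72 hr at 37 degree Celsius, 95% humidity. CellTiter-Glo was added, plates sat 10 min at room temperature, then ATP-coupled luminescence was imaged as the viability read-out.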

HEK293 = test: as above; conditions: Five cell lines viability, CellTiter-Glo ATP luminescence, 48-72 h; max response: stronger effect = lower value
Summary of the method: as §1

HaCat [1] = test: as above; conditions: Five cell lines viability, CellTiter-Glo ATP luminescence, 48-72 h; max response: stronger effect = lower value
Summary of the method: as §1

KB-3-1 = test: as above; conditions: Five cell lines viability, CellTiter-Glo ATP luminescence, 48-72 h; max response: stronger effect = lower value
Summary of the method: as §1

NIH3T3 [2] = test: as above; conditions: Five cell lines viability, CellTiter-Glo ATP luminescence, 48-72 h; max response: stronger effect = lower value
Summary of the method: as §1

HACAT [3] = test: qHTS assay to identify novel small-molecules to repurpose for Merkel cell carcinoma treatment (AID 1296009); conditions: MCC and control cell lines, CellTiter-Glo viability, 72 h; at 44.8 µM (top of the series) unless noted; also: nearly all actives have a fitted effect of over 60% in size
Summary of the method: (§2)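 Luminescence from CellTiter-Glo, read 10 min after addition at room temperature, reported viability following a 72 hr, 37 degree celsius treatment with NPC or MIPE compounds in titration; values normalized to plate controls.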

NIH3T3 [4] = test: as above; conditions: MCC and control cell lines, CellTiter-Glo viability, 72 h; at 44.8 µM (top of the series) unless noted
Summary of the method: as §2

C33A = test: Primary qHTS to identify gynecologic anti-cancer compounds using libraries of approved drugs and bioactive compounds (AID 1345084); conditions: Gynecologic cancer cell panel viability, ATPlite luminescence, 48 h; series mostly up to 57.5 µM; also: % is scaled to controls: 0 for no effect and ±100 for the full control effect; nearly all actives have a fitted effect of over 55% in size
Summary of the method: (§3)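 In this quantitative HTS, cell killing is estimated from loss of ATP-dependent luciferase light. Cells see five compound concentrations over a 48 h exposure.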

CASKI = test: as above; conditions: Gynecologic cancer cell panel viability, ATPlite luminescence, 48 h; series mostly up to 57.5 µM
Summary of the method: as §3

Es-2 = test: as above; conditions: Gynecologic cancer cell panel viability, ATPlite luminescence, 48 h; series mostly up to 57.5 µM
Summary of the method: as §3

HeLa = test: as above; conditions: Gynecologic cancer cell panel viability, ATPlite luminescence, 48 h; series mostly up to 57.5 µM
Summary of the method: as §3

Hek293T = test: as above; conditions: Gynecologic cancer cell panel viability, ATPlite luminescence, 48 h, control line for the selectivity index; series mostly up to 57.5 µM
Summary of the method: as §3

JEG-3 = test: as above; conditions: Gynecologic cancer cell panel viability, ATPlite luminescence, 48 h; series mostly up to 57.5 µM
Summary of the method: as §3

OV90 = test: as above; conditions: Gynecologic cancer cell panel viability, ATPlite luminescence, 48 h; series mostly up to 57.5 µM
Summary of the method: as §3

CAOV3 = test: as above; conditions: Gynecologic cancer cell panel viability, ATPlite luminescence, 48 h; series mostly up to 57.5 µM
Summary of the method: as §3

CN[C@H](CNC(=O)N1CCC[C@@H]([C@@H](OCCNC(=O)OC)c2cccc(Cl)c2)C1)C[C@H]1CCCOC1
inactive: max response (CRL-7250) -5.16% | max response (HEK293) 0.31% | outcome (HaCat [1]) | max response (KB-3-1) 1.87% | outcome (NIH3T3 [2]) | outcome (HACAT [3]) | outcome (NIH3T3 [4]) | Potency (C33A) | outcome (CASKI) | Potency (Es-2) | Potency (HeLa) | Potency (Hek293T) | Potency (JEG-3) | Potency (OV90)

O=C(O)[C@H]1Cc2ccccc2CN1
inactive: max response (CRL-7250) 1.62% | max response (HEK293) 4.72% | outcome (HaCat [1]) | max response (KB-3-1) 0.759% | max response (NIH3T3 [2]) 4.47% | outcome (HACAT [3]) inactive [at 4.96 µM] | activity change, negative = cytotoxicity (C33A) -12.5% [at 6.55 µM] | activity change, negative = cytotoxicity (CAOV3) 20.2% [at 6.55 µM] | activity change, negative = cytotoxicity (CASKI) -0.242% [at 6.55 µM] | activity change, negative = cytotoxicity (Es-2) -0.653% [at 6.55 µM] | activity change, negative = cytotoxicity (HeLa) 1.2% [at 6.55 µM] | activity change, negative = cytotoxicity (Hek293T) 13.1% [at 6.55 µM] | activity change, negative = cytotoxicity (JEG-3) 1.96% [at 6.55 µM] | activity change, negative = cytotoxicity (OV90) 0.2% [at 6.55 µM]

CC1(C)CC[C@]2(C(=O)O[C@@H]3O[C@H](CO)[C@@H](O)[C@H](O)[C@H]3O)CC[C@]3(C)C(=CCC4[C@@]5(C)CC[C@H](OC6OC(C(=O)O)C(OC7OC(CO)C(O)C(O)C7O)C(O)C6O)C(C)(C)C5CC[C@]43C)C2C1 (some centres not stated)
inactive: max response (CRL-7250) 0.724% | max response (HEK293) 3.09% | outcome (HaCat [1]) | outcome (KB-3-1) | outcome (NIH3T3 [2]) | outcome (HACAT [3]) inactive [at 9.27 µM] | outcome (NIH3T3 [4]) inactive [at 9.27 µM] | activity change, negative = cytotoxicity (C33A) 1.52% [at 11.6 µM] | activity change, negative = cytotoxicity (CASKI) 15.2% [at 11.6 µM] | activity change, negative = cytotoxicity (Es-2) 1.85% [at 11.6 µM] | activity change, negative = cytotoxicity (HeLa) 2.77% [at 11.6 µM] | activity change, negative = cytotoxicity (Hek293T) 10.4% [at 11.6 µM] | activity change, negative = cytotoxicity (JEG-3) 9.79% [at 11.6 µM] | activity change, negative = cytotoxicity (OV90) 8.01% [at 11.6 µM]

CC1=CC(=O)CC(C)(C)C1CCC(C)O[C@@H]1O[C@H](CO)[C@@H](O)[C@H](O)[C@H]1O (some centres not stated)
inactive: outcome (CRL-7250) | max response (HEK293) 3.44% | outcome (HaCat [1]) | max response (KB-3-1) 5.09% | max response (NIH3T3 [2]) 0.902% | outcome (HACAT [3]) | Potency (C33A) | Potency (CAOV3) | outcome (CASKI) | Potency (Es-2) | Potency (HeLa) | Potency (Hek293T) | Potency (JEG-3) | Potency (OV90)

Cc1ccc(-n2nc(C(C)(C)C)cc2NC(=O)Nc2cc(COc3cccnc3)[nH]n2)cc1
inactive: max response (CRL-7250) -4.33% | max response (HEK293) -3.79% | outcome (HaCat [1]) | outcome (KB-3-1) | outcome (NIH3T3 [2]) | outcome (HACAT [3]) | outcome (NIH3T3 [4]) | Potency (CAOV3) | outcome (CASKI) | Potency (Es-2) | Potency (HeLa) | Potency (Hek293T) | Potency (JEG-3) | Potency (OV90)

CC(C)/C=C1/NC(=O)C(C(C)C)n2c1nc1c(O)cccc1c2=O (configuration not stated)
inactive: outcome (CRL-7250) | max response (HEK293) -10.9% | outcome (HaCat [1]) | max response (KB-3-1) 3.96% | max response (NIH3T3 [2]) -2.82% | outcome (HACAT [3]) | Potency (C33A) | Potency (CAOV3) | outcome (CASKI) | Potency (Es-2) | Potency (HeLa) | Potency (Hek293T) | Potency (JEG-3) | Potency (OV90)

CCC(C)/C=C(C)/C=C/C1=CC2=C(Cl)C(=O)C(C)(O)C(=O)C2(O)C(OC)O1 (configuration not stated)
inactive: max response (CRL-7250) -11.8% | max response (HEK293) -3.29% | outcome (HaCat [1]) | outcome (KB-3-1) | outcome (NIH3T3 [2]) | outcome (HACAT [3]) inactive [at 17.4 µM] | outcome (NIH3T3 [4]) inactive [at 17.4 µM] | Potency (C33A) | outcome (CASKI) | Potency (HeLa) | Potency (Hek293T) | Potency (JEG-3) | Potency (OV90)

C=C1CCC[C@]2(C)CC[C@@](O)(C(=C)C(=O)O)C[C@@H]12
inactive: max response (CRL-7250) -0.228% | max response (HEK293) -21.6% | outcome (HaCat [1]) | max response (KB-3-1) -4.38% | max response (NIH3T3 [2]) -3.81% | outcome (HACAT [3]) | Potency (C33A) | Potency (CAOV3) | outcome (CASKI) | Potency (Es-2) | Potency (HeLa) | Potency (Hek293T) | Potency (JEG-3) | Potency (OV90)

CC1=CC(=O)C2C(C)(C)CCC[C@]2(C)[C@H]1CC[C@H](C)CC(=O)O (some centres not stated)
inactive: max response (CRL-7250) -2.16% | max response (HEK293) -12.7% | outcome (HaCat [1]) | outcome (KB-3-1) | outcome (NIH3T3 [2]) | outcome (HACAT [3]) | outcome (NIH3T3 [4]) | Potency (C33A) | outcome (CASKI) | Potency (Es-2) | Potency (HeLa) | Potency (Hek293T) | Potency (JEG-3) | Potency (OV90)

CC/C=C\CC1C(CC(=O)O)CCC1OC1OC(CO)C(O)C(O)C1O (configuration not stated)
inactive: outcome (CRL-7250) | max response (HEK293) 0.263% | outcome (HaCat [1]) | max response (KB-3-1) 8.15% | outcome (NIH3T3 [2]) | outcome (HACAT [3]) | outcome (NIH3T3 [4]) | Potency (C33A) | outcome (CASKI) | Potency (Es-2) | Potency (HeLa) | Potency (Hek293T) | Potency (JEG-3) | Potency (OV90)

C/C(=C\CCC(C)(C)O)CCO[C@@H]1O[C@H](CO[C@@H]2O[C@@H](C)[C@H](O)[C@@H](O)[C@H]2O)[C@@H](O)[C@H](O)[C@H]1O
inactive: outcome (CRL-7250) | max response (HEK293) -3.15% | outcome (HaCat [1]) | max response (KB-3-1) 4.26% | outcome (NIH3T3 [2]) | outcome (HACAT [3]) inactive [at 17.4 µM] | outcome (NIH3T3 [4]) inactive [at 17.4 µM] | Potency (CAOV3) | outcome (CASKI) | Potency (Es-2) | Potency (HeLa) | Potency (Hek293T) | Potency (JEG-3) | Potency (OV90)

Cc1ccc(-c2c(-c3nn(C)c4ncnc(N5CC[C@H](N6CCCCC6)C5)c34)cnn2C)cc1
inactive: max response (CRL-7250) -0.469% | max response (HEK293) -5.54% | outcome (HaCat [1]) | max response (KB-3-1) -0.872% | outcome (NIH3T3 [2]) | outcome (HACAT [3]) | outcome (NIH3T3 [4]) | Potency (C33A) | outcome (CASKI) | Potency (Es-2) | Potency (HeLa) | Potency (Hek293T) | Potency (JEG-3) | Potency (OV90)

— PubChem BioAssay (NCATS)
